Common to all, as to assay: NCI-60 one-dose screen, 48 h (100 = growth as untreated, 0 = no growth, -100 = all killed)
Experiment [1] deals with HCT-15 colon. The conditions noted are these: 10 µM unless noted.
For experiment [2], the system named is SNB-75 CNS. The conditions noted are these: 10 µM.
Experiment [3] deals with SNB-19 CNS. The conditions noted are these: 10 µM unless noted.
Experiment [4] relates to U251 CNS. The conditions noted are these: 10 µM unless noted.
Experiment [5] deals with PC-3 prostate. The conditions noted are these: 10 µM unless noted.
Experiment [6] relates to UACC-62 melanoma. The conditions noted are these: 10 µM unless noted.
For experiment [7], the system named is LOX IMVI melanoma. The conditions noted are these: 10 µM unless noted.
For experiment [8], the system named is SK-MEL-28 melanoma. The conditions noted are these: 10 µM unless noted.
Experiment [9] has as its system SK-MEL-2 melanoma. The conditions noted are these: 10 µM unless noted.
The test system of experiment [10] is EKVX NSCLC. The conditions noted are these: 10 µM unless noted.
The test system of experiment [11] is SN12C renal. The conditions noted are these: 10 µM unless noted.
The test system of experiment [12] is UO-31 renal. The conditions noted are these: 10 µM unless noted.
Experiment [13] has as its system TK-10 renal. The conditions noted are these: 10 µM unless noted.
The test system of experiment [14] is ACHN renal. The conditions noted are these: 10 µM unless noted.
The subject of experiment [15] is CAKI-1 renal. The conditions noted are these: 10 µM unless noted.
The subject of experiment [16] is A498 renal. The conditions noted are these: 10 µM unless noted.
The subject of experiment [17] is CCRF-CEM leukemia. The conditions noted are these: 10 µM unless noted.
In experiment [18] the test system is MOLT-4 leukemia. The conditions noted are these: 10 µM unless noted.
In experiment [19] the test system is SK-MEL-5 melanoma. The conditions noted are these: 10 µM unless noted.

This is part of a sample that, as a whole, favours compounds with a hit. Of some 83,000 tested, about 20% had one in any assay.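 Note: values are percent growth. 100 is the growth of untreated cells, values between 100 and 0 indicate rising inhibition; between -100 and 0 indicates cell death.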 Unmarked numbers belong to inactive results. Calls of active or inactive are those of the source. The calls were made as follows: active = growth percent below 10; inactive = the rest.

On to `C=C[C@@H]1C[C@H](O)Cc2c(C)cc(C)cc2N1`, for which the growth in experiment [1] was 101%; in experiment [2], 93.6%; in experiment [3], 109%; in [4], 97.3%; in experiment [5] it was 88.6%; in experiment [6] it was 98.2%. Also, the growth is 77.6% in experiment [7]; 102% in experiment [8]; 111% in experiment [9]; 86.9% in [10]; 95.9% in [11]; 96% in [12]. For the same compound, the growth in experiment [13] was 85.8%; in experiment [14], 103%; in experiment [15], 97.2%; in experiment [16] it was 89.9%; in experiment [17], -19% (active); in experiment [18], -46.2% (active).
On to `COc1cc(C2CC(c3ccc4c(c3)OCO4)=NN2C=O)cc(OC)c1OC` (stereo unspecified), for which the growth was 33.5% in experiment [1]; -13.5% (active) in [2]; 42.8% in experiment [3]; 32% in experiment [4]; 47.9% in experiment [5]; 17.2% in experiment [19]. Also, the growth in experiment [6] is 40.9%; in experiment [7], 34.5%; in [9], 31.3%; in experiment [10], 37.9%; in experiment [11] it was 46.3%; in experiment [13], 53.2%. Besides, the growth in [15] is 6.42% (active); in experiment [16] it was 31.2%; in [17] it was 24.5%; in experiment [18], 45%.
As for `NC1=NN(O)C2=CC([N+](=O)[O-])C=CC2=N1` (stereo unspecified), the growth in [1] is 101%; in experiment [2] it was 99.5%; in experiment [3], 119%; in experiment [4], 109%; in experiment [5], 86.5%; in [6], 122%. Besides, the growth in experiment [7] is 83.7%; in experiment [8] it was 117%; in experiment [10] it was 99.5%; in experiment [11] it was 112%; in experiment [12] it was 93.3%; in experiment [13], 121%. Besides, the growth was 105% in experiment [14]; 93.8% in experiment [15]; 109% in experiment [16]; 104% in experiment [17]; 111% in experiment [18].
Consider `CN(C)c1ncnc2c1ccn2C1OC(CO)C(O)C1O` (stereo unspecified), for which the growth in experiment [1] was 14.3%; in experiment [2] it was 27%; in [4] it was 97%; in [5], 13%; in experiment [19], 89.5%; in experiment [6], 93.4%. Besides, the growth in [7] is 3.02% (active); in experiment [8] it was 82.5%; in experiment [9], 54.9%; in experiment [10], 60.5%; in experiment [11], 17.8%; in [12], 24.8%. Further, the growth in experiment [13] is 40.9%; in experiment [14] it was 32.3%; in experiment [15], 34.7%; in experiment [16], 68%; in [17] it was 10.7%; in [18], 9% (active).
In the case of `NNc1cccc(/C=C/c2ccccc2)cc1=O`, the growth in experiment [1] was 33%; in experiment [3], 67.7%; in [4], 48.5%; in experiment [5] it was 61.3%; in experiment [19], 62.6%; in experiment [6] it was 54.5%. The growth was 33.4% in experiment [7]; 81.9% in experiment [8]; 83.1% in experiment [9]; 47.9% in experiment [10]; 71.6% in [11]; 24.9% in experiment [12]. The growth was 70.7% in experiment [13]; 37.5% in experiment [14]; 12.7% in [15]; 83.9% in [16]; 14.1% in [17].
On to `Cc1ccc(Cc2c(C=O)nc(N)[nH]c2=O)c2ccccc12`, for which the growth in [1] was 101%; in experiment [3], 98.5%; in [4], 95.3%; in experiment [5], 88.8%; in [19] it was 107%; in experiment [6], 110%. For the same compound, the growth in experiment [7] is 96.2%; in experiment [8] it was 104%; in experiment [10] it was 101%; in experiment [11], 96.9%; in experiment [12], 81.2%; in experiment [13], 112%. For the same compound, the growth in experiment [14] was 107%; in [15] it was 92.7%; in experiment [16] it was 118%; in [17], 80%; in [18], 86.8%.
As to `COP(=O)(OC)/C(=N\NS(=O)(=O)c1ccc(C)cc1)c1ccccc1`, the growth was 112% in experiment [1]; 94.7% in experiment [3]; 86.5% in [5]; 97.9% in experiment [19]; 96.7% in experiment [6]; 102% in [7]. Also, the growth was 110% in [8]; 110% in [9]; 97.7% in experiment [10]; 105% in experiment [11]; 92.6% in experiment [12]; 88% in [13]. Besides, the growth in experiment [14] is 101%; in experiment [15], 62.1%; in experiment [16], 92.4%; in experiment [17], 124%; in [18] it was 103%.
In the case of `O=C(O)C1CCCCN1c1nc(Cl)nc(Cl)n1` (stereo unspecified), the growth in experiment [1] was 102%; in experiment [3], 102%; in experiment [4] it was 104%; in experiment [5] it was 99.3%; in [19] it was 97.3%; in experiment [6] it was 99.8%. The growth is 95.8% in experiment [7]; 104% in experiment [9]; 99.8% in experiment [10]; 103% in experiment [11]; 98.1% in [12]; 103% in experiment [13]. Also, the growth was 113% in [14], 90% in [16], 105% in [17] and 104% in [18].
Take `COc1ccc(-c2ccc(C)n2-c2ccc(-c3nc4ccccc4s3)cc2)cc1`: the growth in experiment [1] was 96.5%; in experiment [3], 91.9%; in experiment [4], 90%; in [5], 91.6%; in experiment [19] it was 102%; in experiment [6], 86.1%. In addition, the growth is 88.3% in experiment [7]; 113% in experiment [8]; 78% in experiment [10]; 86.6% in experiment [11]; 86.6% in experiment [12]; 119% in experiment [13]. For the same compound, the growth in experiment [14] is 90.9%; in [16] it was 65.7%; in experiment [18], 81.8%.
With `O=c1[nH]c(-c2ccccc2)nc(CN2CCCCC2)c1O`, the growth was 113% in experiment [1]; 97.3% in experiment [3]; 105% in [5]; 98.6% in experiment [6]; 97.4% in experiment [7]; 111% in experiment [8]. The growth in experiment [9] is 111%; in [10], 112%; in experiment [11], 93.9%; in experiment [12], 95.1%; in experiment [13], 108%; in experiment [14] it was 106%. The growth in experiment [16] is 111%; in experiment [17] it was 96.8%; in experiment [18], 120%.
